Drawing on PubChem BioAssay (Tox21), this text covers Potency and outcome for 13 compounds.

Assay [1] can be described thus: qHTS assay for identifying genotoxic compounds that show differential cytotoxicity against isogenic chicken DT40 cell lines with known DNA damage response pathways - wild type cell line (AID 743012). Further: nearly all actives have a fitted effect of over 60% in size. In outline: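 Viability of DNA repair-proficient chicken DT40 cells was assessed by CellTiter-Glo luminescence following 40 h compound exposure at 37 C/5% CO2.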
A general note: qHTS replaces the single test concentration by a dilution series.

Assay [2] is described as follows: qHTS assay for identifying genotoxic compounds that show differential cytotoxicity against isogenic chicken DT40 cell lines with known DNA damage response pathways - Rad54/Ku70 mutant cell line (AID 743015). Further: nearly all actives have a fitted effect of over 60% in size.
Assay [3] is described as follows: qHTS assay to identify small molecule antagonists of the androgen receptor (AR) signaling pathway - cell viability counter screen (AID 743033; further: nearly all actives have a fitted effect of over 45% in size).
Assay [4] deals with Androgen receptor (Homo sapiens) (UniProt P10275). The assay can be described thus: qHTS assay to identify small molecule antagonists of the androgen receptor (AR) signaling pathway (AID 743035; active means well fitted inhibition curve with a large enough effect in the signal ratio in the repeat runs, not every such curve was filed as active; the % refers to the signal ratio). In outline:
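Reporter HEK293 cells were exposed to compounds and R1881 overnight (16 h, 37C); beta-lactamase activity was then quantified by FRET fluorescence.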

For assay [5] the target is unchanged. The assay can be described thus: qHTS assay to identify small molecule agonists of the androgen receptor (AR) signaling pathway (AID 743036; active means well fitted activation curve with a large enough effect in the signal ratio in the repeat runs, with a control signal flat, not every such curve was filed as active; the % refers to the signal ratio). In outline:
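Screening used 2,000 AR-bla HEK293 cells per well, treated 16 h at 37C with test compounds in DMSO alongside positive and DMSO-only controls; beta-lactamase activity was then read by LiveBLAzer B/G FRET fluorescence after 2 h at room temperature.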

Assay [6] has the same target. Nature of the assay: qHTS assay to identify small molecule agonists of the androgen receptor (AR) signaling pathway using the MDA cell line (AID 743040; further: nearly all actives have a fitted effect of over 20% in size). In short, it runs like this: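 Luciferase agonist assay: 16 h compound exposure at 37C without CO2 in MDA-kb2 AR-luc cells, whose MMTV promoter responds to both AR and GR. Luminescence measured after 30 min room-temperature incubation with ONE-Glo.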

Assay [7] shares this target. The assay can be described thus: qHTS assay to identify small molecule antagonists of the androgen receptor (AR) signaling pathway using the MDA cell line (AID 743042; further: nearly all actives have a fitted effect of over 55% in size). In outline: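 Antagonist mode: compounds plus R1881 agonist added to MDA-kb2 AR-luc cells, incubated 16 h at 37C. Luciferase reporter luminescence quantified, with multiplexed CellTiter-Fluor readout for cell viability.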

Assay [8] is described as follows: qHTS assay to identify small molecule antagonists of the thyroid receptor (TR) signaling pathway - cell viability counter screen (AID 743064). Further: nearly all actives have a fitted effect of over 50% in size. Further: potency means the concentration at half of the fitted maximal effect. In outline: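 Viability of T3-stimulated (1 nM final) GH3.TRE-Luc cells is measured by CellTiter-Fluor fluorescence after 23.5 h compound exposure at 37 °C plus 30 min reagent incubation.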
Assay [9] in a line: qHTS assay to identify small molecule antagonists of the thyroid receptor (TR) signaling pathway (AID 743065). Further: series mostly up to about 70 µM; nearly all actives have a fitted effect of over 55% in size. In outline:
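Antagonism measured as loss of luciferase signal in GH3 cells stably carrying a TRE-luciferase reporter, co-treated with compound and T3 (1 nM final) for 23.5 h at 37 C. Viability was read in the same well by CellTiter-Fluor.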

The subject of assay [10] is thyroid hormone receptor (rat, GH3 cells). Nature of the assay: qHTS assay to identify small molecule agonists of the thyroid receptor (TR) signaling pathway (AID 743066; calls by dose curve).
For assay [11], the target named is Estrogen receptor (Homo sapiens) (UniProt P03372). The assay can be described thus: qHTS assay to identify small molecule antagonists of the estrogen receptor alpha (ER-alpha) signaling pathway (AID 743069; active means well fitted curve in the direction sought with a large enough effect in the signal ratio in the repeat runs, not every such curve was filed as active; the % refers to the signal ratio). In short, it runs like this:
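Antagonist mode: compounds in DMSO were co-added with 17beta-estradiol to ER-alpha-bla HEK293 cells (2% charcoal-stripped serum) and left 18 h at 37C. Reporter inhibition was measured as FRET fluorescence after 2 h LiveBLAzer substrate at room temperature.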

Assay [12] can be described thus: qHTS assay to identify small molecule antagonists of the estrogen receptor alpha (ER-alpha) signaling pathway - cell viability counter screen (AID 743074; calls by dose curve;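 further: HEK293 cells carrying ER-alpha-UAS-bla reporter stimulated with 17beta-estradiol; nearly all actives have a fitted effect of over 45% in size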; further: potency means the concentration at half of the fitted maximal effect).
The target in assay [13] is Estrogen receptor (Homo sapiens) (UniProt P03372). Nature of the assay: qHTS assay to identify small molecule agonists of the estrogen receptor alpha (ER-alpha) signaling pathway (AID 743075; calls by dose curve;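 further: HEK293 GripTite cells with ER-alpha and UAS-driven beta-lactamase reporter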; further: potency means the concentration at half of the fitted maximal effect).
Estrogen receptor (Homo sapiens), sequence (P03372 whole entry, looked up): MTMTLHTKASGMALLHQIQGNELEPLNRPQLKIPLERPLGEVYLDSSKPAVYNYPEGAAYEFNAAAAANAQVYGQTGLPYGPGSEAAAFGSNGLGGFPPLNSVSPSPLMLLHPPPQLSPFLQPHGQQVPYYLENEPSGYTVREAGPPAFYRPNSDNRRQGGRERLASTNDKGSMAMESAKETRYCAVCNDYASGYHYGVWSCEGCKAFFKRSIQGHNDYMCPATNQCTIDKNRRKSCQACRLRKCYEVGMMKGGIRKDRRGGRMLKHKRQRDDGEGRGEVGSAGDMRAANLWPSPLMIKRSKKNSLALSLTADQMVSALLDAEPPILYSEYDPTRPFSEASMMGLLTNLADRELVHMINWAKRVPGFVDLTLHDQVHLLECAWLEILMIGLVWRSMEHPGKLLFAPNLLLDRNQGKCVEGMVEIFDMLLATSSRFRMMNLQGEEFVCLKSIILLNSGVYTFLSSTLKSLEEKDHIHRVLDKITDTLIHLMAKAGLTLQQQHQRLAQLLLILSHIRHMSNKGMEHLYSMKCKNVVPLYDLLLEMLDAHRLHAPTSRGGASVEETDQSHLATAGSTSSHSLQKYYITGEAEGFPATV
The nature of assay [14]: qHTS assay to identify small molecule antagonists of the estrogen receptor alpha (ER-alpha) signaling pathway using the BG1 cell line (AID 743080; calls by dose curve;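 further: BG1 cells stimulated with 17beta-estradiol alongside compound; series mostly up to about 70 µM; nearly all actives have a fitted effect of over 25% in size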). In outline:
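After 5 days in phenol-red-free 10% charcoal-stripped FBS medium, BG1-Luc-4E2 cells were seeded, left 24 h at 37 C, co-treated with compounds and 17beta-estradiol for 21.5 h, then assayed for viability and luciferase.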

Assay [15] is described as follows: qHTS assay to identify small molecule antagonists of the estrogen receptor alpha (ER-alpha) signaling pathway using the BG1 cell line - cell viability counter screen (AID 743081).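 Further: compound given together with 17beta-estradiol as the ER stimulus; series mostly up to about 70 µM; nearly all actives have a fitted effect of over 45% in size.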
For the next assay, the target named is Aromatase (Homo sapiens) (UniProt P11511). Nature of the assay: qHTS assay to identify aromatase inhibitors (AID 743083). Further: series mostly up to about 70 µM; nearly all actives have a fitted effect of over 55% in size.
Aromatase (Homo sapiens), sequence (P11511 whole entry, looked up): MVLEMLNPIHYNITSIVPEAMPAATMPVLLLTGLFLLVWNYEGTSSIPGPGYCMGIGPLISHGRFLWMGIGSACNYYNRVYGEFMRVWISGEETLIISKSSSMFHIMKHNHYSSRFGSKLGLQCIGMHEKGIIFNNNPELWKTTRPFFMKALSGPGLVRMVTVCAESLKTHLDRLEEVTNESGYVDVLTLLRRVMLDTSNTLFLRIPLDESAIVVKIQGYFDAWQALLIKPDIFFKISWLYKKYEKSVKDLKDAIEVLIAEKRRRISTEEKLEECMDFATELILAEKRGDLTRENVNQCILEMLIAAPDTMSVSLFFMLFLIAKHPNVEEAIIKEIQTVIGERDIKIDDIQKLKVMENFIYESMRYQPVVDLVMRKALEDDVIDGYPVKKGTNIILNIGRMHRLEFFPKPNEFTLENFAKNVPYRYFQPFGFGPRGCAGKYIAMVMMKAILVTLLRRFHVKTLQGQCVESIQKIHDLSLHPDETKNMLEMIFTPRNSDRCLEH
Assay [16] deals with Estrogen receptor (Homo sapiens) (UniProt P03372). Nature of the assay: qHTS assay to identify small molecule agonists of the estrogen receptor alpha (ER-alpha) signaling pathway using the BG1 cell line (AID 743079). Further: nearly all actives have a fitted effect of over 20% in size. Further: potency means the concentration at half of the fitted maximal effect.
Assay [17] in a line: qHTS assay for identifying genotoxic compounds that show differential cytotoxicity against isogenic chicken DT40 cell lines with known DNA damage response pathways - Rev3 mutant cell line (AID 743014). Further: nearly all actives have a fitted effect of over 55% in size.
The nature of assay [18]: qHTS assay to identify small molecule antagonists of the androgen receptor (AR) signaling pathway using the MDA cell line - cell viability counter screen (AID 743041; further: nearly all actives have a fitted effect of over 45% in size). In short, it runs like this: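 Viability read by CellTiter-Fluor fluorescence in the same wells as the antagonist screen, added after 15.5 h of a 16 h, 37C exposure. Human breast carcinoma MDA-kb2 AR-luc cells, compounds co-dosed with agonist R1881.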

Each structure is given as a SMILES string. Inconclusive results are not listed. Activity calls are given as the source filed them. Unless noted, the call rests on the fitted dose curve; in most records, active means well fitted curve in the direction sought with a large enough effect in the repeat runs; inconclusive means weak or mixed curves; inactive means no such curve, though single readings can be large; an effect the other way counts as inactive or inconclusive.

Androgen receptor (Homo sapiens), sequence (P10275 whole entry, looked up): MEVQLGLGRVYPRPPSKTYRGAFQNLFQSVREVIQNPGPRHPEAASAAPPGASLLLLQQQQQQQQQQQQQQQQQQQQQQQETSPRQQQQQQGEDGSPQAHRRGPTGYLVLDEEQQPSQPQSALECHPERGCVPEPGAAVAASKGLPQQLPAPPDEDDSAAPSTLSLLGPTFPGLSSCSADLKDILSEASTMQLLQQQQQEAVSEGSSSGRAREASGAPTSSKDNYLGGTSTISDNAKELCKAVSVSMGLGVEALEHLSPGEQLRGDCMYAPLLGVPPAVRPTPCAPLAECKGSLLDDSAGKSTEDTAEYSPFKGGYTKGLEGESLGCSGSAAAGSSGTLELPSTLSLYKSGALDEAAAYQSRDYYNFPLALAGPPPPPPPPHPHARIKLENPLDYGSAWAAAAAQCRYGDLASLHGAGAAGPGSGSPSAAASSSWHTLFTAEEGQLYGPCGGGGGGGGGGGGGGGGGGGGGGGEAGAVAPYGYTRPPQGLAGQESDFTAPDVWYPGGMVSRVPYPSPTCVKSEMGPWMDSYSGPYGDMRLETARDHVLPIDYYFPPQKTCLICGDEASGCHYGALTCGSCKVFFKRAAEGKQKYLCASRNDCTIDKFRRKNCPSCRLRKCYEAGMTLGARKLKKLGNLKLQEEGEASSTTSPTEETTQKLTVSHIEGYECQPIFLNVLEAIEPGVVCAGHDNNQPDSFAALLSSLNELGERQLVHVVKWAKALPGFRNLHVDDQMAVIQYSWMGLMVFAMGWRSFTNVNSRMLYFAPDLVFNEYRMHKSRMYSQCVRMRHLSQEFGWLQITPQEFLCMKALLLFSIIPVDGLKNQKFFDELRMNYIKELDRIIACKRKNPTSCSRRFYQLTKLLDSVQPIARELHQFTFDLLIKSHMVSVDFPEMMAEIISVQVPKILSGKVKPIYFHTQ

On to `CCC(C)(C)C1CCC(=O)CC1`, for which the Potency entry in assay [1], in assay [2], in [4], in assay [8], in assay [9] and in assay [10] was “inactive” throughout. In addition, the Potency result in [11], in assay [12] and in [13] was “inactive” throughout. Moreover, the compound was called inactive in assay [3], in assay [5], in [6], in [7], in assay [14] and in [15]. Moreover, in the assay with Aromatase (Homo sapiens), the compound was classed as inactive.
Consider `CC1=CC[C@H](CC=O)C1(C)C`, for which the Potency entry in assay [1], in assay [2], in assay [8], in [9], in assay [10] and in assay [11] was “inactive” throughout. In addition, the Potency result in [12], in assay [13] and in assay [16] was “inactive” throughout. Also, the outcome (in assay [3]; in [14]; in [15]; with Aromatase (Homo sapiens)) was inactive.
With `CCCCCCCCCCCCOC(C)=O`, the Potency entry in assay [1], in [17], in assay [2], in assay [8], in assay [9] and in assay [10] was “inactive” throughout. In addition, the Potency result in assay [11], in [12], in assay [13] and in [16] was “inactive” throughout. The call (in assay [3]; in [14]; in assay [15]; with Aromatase (Homo sapiens)) was inactive.
For the compound `CCCCCCCC[Si](OCC)(OCC)OCC`, the Potency entry in assay [1], in assay [17], in assay [2], in [9] and in [10] was “inactive” in each case. Besides, the call (in assay [3]; in assay [15]; in the assay with Aromatase (Homo sapiens)) was inactive. Besides, in assay [12], the Potency is 54.9 µM (active).
Turning to `CCCCC(CC)C(=O)OC(C)C` (centres undefined), the Potency entry in assay [1], in assay [17], in assay [2], in assay [8], in [9] and in assay [10] was “inactive” throughout. The Potency entry in assay [12] is “inactive”. Moreover, the outcome (in assay [3]; in [18]; in assay [15]; in the assay with Aromatase (Homo sapiens)) was inactive.
`CCCCOC(=O)[C@@H](C)Oc1ccc(Oc2ccc(C(F)(F)F)cn2)cc1`: the Potency entry in assay [1], in [17], in [2], in assay [8], in assay [9] and in assay [10] was “inactive” throughout. Moreover, the Potency result in assay [12] and in assay [13] was “inactive” in each case. For the same compound, the call in assay [3], in assay [18], in assay [14] and in assay [15] was inactive. Moreover, the Potency in assay [16] is 61.5 µM (active).
Take `CCN(CCO)c1cccc(C)c1`: the Potency result in assay [1], in assay [8], in assay [12], in [13] and in assay [16] was “inactive” each time. The outcome (in assay [3]; in assay [14]; in assay [15]; with Aromatase (Homo sapiens)) was inactive.
On to `Cc1cccc(NC(=S)N(C)C)c1`, for which the Potency result in assay [1], in assay [17], in assay [2], in assay [9], in assay [10] and in assay [12] was “inactive” in each case. Further, the call in assay [3], in assay [18] and in assay [15] was inactive.
For the compound `Nc1c(NC/C=C\COc2cc(CN3CCCCC3)ccn2)c(=O)c1=O`, the Potency entry in assay [1], in assay [17], in assay [2] and in assay [12] was “inactive” in each case. In addition, the outcome (in [3]; in [18]; with Aromatase (Homo sapiens)) was inactive. The Potency in [8] is 23.7 µM (active).
In the case of `Cc1oc(=O)oc1CN1CCN(c2cc3c(cc2F)c(=O)c(C(=O)O)c2n3C(C)S2)CC1` (centres undefined), the compound was called inactive (in [3]; in assay [18]; in assay [14]; in assay [15]; with Aromatase (Homo sapiens)). In addition, the Potency entry in assay [10] and in [12] was “inactive” each time. Further, the Potency in assay [13] was 23.9 µM [activator] (active); in assay [16], 8.41 µM (active).
In the case of `NC(=O)C1(N2CCCCC2)CCN(CCCC(=O)c2ccc(F)cc2)CC1`, the compound was classed as inactive (in [3]; in assay [14]; in [15]; in the assay with Aromatase (Homo sapiens)). Also, the Potency entry in assay [8], in [10], in assay [11], in assay [12], in assay [13] and in assay [16] was “inactive” in each case.
`CCOC(=O)OCC/C(SC(=O)OCC)=C(\C)N(C=O)Cc1cnc(C)nc1N`: the Potency result in assay [1], in assay [17], in assay [2], in assay [9] and in assay [10] was “inactive” in each case. Moreover, the call (in assay [3]; in [18]; in the assay with Aromatase (Homo sapiens)) was inactive.
With `CN[C@@H]1[C@@H](O)[C@@H](O[C@@H]2[C@H](O)[C@H](O[C@H]3OC(CN)=CC[C@H]3N)[C@@H](N)C[C@H]2N)OCC1(C)O` (some centres undefined), the Potency result in assay [1], in assay [17], in assay [8], in [9], in assay [10] and in assay [12] was “inactive” in each case. The compound was called inactive (in [3]; in assay [18]; in assay [15]; in the assay with Aromatase (Homo sapiens)).
